PubChem BioAssay (NCATS)
Several values for one entry are separate records, joined by “and”; a condition that tells them apart may be missing. Equal values may be shown once. Results filed as inconclusive are left out. Activity calls are given as the source filed them. Unless noted, calls follow the shape of the dose curve; as a rule, active = well fitted curve in the direction sought with a large enough effect; inconclusive = small, poorly fitted or top-dose-only effect, or another doubt; inactive = no such curve, though single readings can be large; an effect the other way counts as inactive or inconclusive.

Key:
[1] = target: Retinaldehyde dehydrogenase 3 (Homo sapiens) (UniProt P47895); assay: qHTS for Inhibitors of the Aldehyde Dehydrogenase Family (ALDH1A3) Validation screen (AID 2061312); also: % is scaled to controls: 0 for no effect and ±100 for the full control effect; nearly all actives have a fitted effect of over 45% in size
[2] = BET inhibitor-based combinations targeting novel dependencies in MECOM-rearranged (r) AML: SET-2 cell line (AID 2202231); conditions: SET-2 AML cells viability, CellTiter-Glo luminescence, 48 h; viability: hits give low values, concentration not given here; also: nearly all actives have a fitted effect of over 35% in size; also: potency is read from the fitted curve at half-maximal effect;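 as to viability: plate controls were DMSO treated cells for no effect and wells without cells for full effect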
How it was run: (§1)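 Here, 11-point titrations of each agent were applied to 500 seeded cells and incubated 48 hr; CellTiter-Glo signal, scaled against DMSO and empty wells, was integrated as AUC, then Z-scored within the individual line.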

[3] = BET inhibitor-based combinations targeting novel dependencies in MECOM-rearranged (r) AML: AML-191 cell line (AID 2202236; also: nearly all actives have a fitted effect of over 35% in size; also: potency is read from the fitted curve at half-maximal effect)
How it was run: as §1

[4] = BET inhibitor-based combinations targeting novel dependencies in MECOM-rearranged (r) AML: AML-194 cell line (AID 2202237; also: nearly all actives have a fitted effect of over 40% in size; also: potency is read from the fitted curve at half-maximal effect)
How it was run: as §1

[5] = BET inhibitor-based combinations targeting novel dependencies in MECOM-rearranged (r) AML: MV-4-11 cell line (AID 2202233); also: nearly all actives have a fitted effect of over 45% in size; also: potency is read from the fitted curve at half-maximal effect
How it was run: (§2)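 Normalized to DMSO and empty-well controls, the luminescence data from CellTiter-Glo after 48 hr drug exposure were fitted across 11 concentrations. Reported metrics are area under the dose-response curve and its Z-transformed form.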

[6] = target: Cellular tumor antigen p53 (Homo sapiens) (UniProt P04637); assay: Primary qHTS for small molecule compounds that upregulate eGFP-tagged delta133p53alpha (in N-terminal) cells. (AID 2060322); conditions: NCI-H358 eGFP-delta133p53alpha fluorescence, 24 h; activation: hits give high values;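 also: series mostly up to about 56 µM; 0% = DMSO vehicle and 100% = reference activator; nearly all actives have a fitted effect of over 75% in size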
Chain of Cellular tumor antigen p53 (Homo sapiens) (P04637 whole entry, looked up): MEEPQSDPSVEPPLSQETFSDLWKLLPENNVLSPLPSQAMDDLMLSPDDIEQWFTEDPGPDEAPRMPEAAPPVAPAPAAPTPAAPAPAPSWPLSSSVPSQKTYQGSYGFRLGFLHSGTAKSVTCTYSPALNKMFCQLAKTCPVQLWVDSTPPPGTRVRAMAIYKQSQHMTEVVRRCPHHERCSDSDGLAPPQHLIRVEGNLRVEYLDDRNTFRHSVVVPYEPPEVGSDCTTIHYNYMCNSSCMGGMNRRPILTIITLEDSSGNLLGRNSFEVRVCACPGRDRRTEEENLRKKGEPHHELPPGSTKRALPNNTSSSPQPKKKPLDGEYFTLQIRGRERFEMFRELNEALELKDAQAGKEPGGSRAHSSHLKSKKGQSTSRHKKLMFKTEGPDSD
How it was run: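 NCI-H358 cells pre-induced 24 h with 10 ng/ml doxycycline to express N-terminal eGFP-delta133p53alpha, then dosed 24 h at 37C without doxycycline; fixed, Hoechst-stained, GFP intensity by laser scanning cytometry, normalized to DMSO (0%) and 57.5 uM 5-azacytidine (100%).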

[7] = target: Cellular tumor antigen p53 (Homo sapiens) (UniProt P04637); assay: Primary qHTS for small molecule compounds that upregulate eGFP-tagged delta133p53alpha (in C-terminal) cells. (AID 2060324);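 also: 0% = DMSO wells and 100% = 57.5 µM 5-azacytidine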
How it was run: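 C-terminal eGFP-tagged delta133p53alpha NCI-H358 line; dox-induced (100 ng/ml, 24 h) then plated without dox; compounds pinned in titration, 24 h 37 °C/5% CO2; PFA fix, Hoechst nuclei; GFP by LSC.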

[8] = target: Aldehyde dehydrogenase, mitochondrial (Homo sapiens) (UniProt P05091); assay: qHTS for Inhibitors of the Aldehyde Dehydrogenase Family (ALDH2) Validation screens (AID 2061302; active = well fitted inhibition curve with a large enough effect; title and protocol of this record describe different tests; also: potency is read from the fitted curve at half-maximal effect)
[9] = qHTS for Inhibitors of the Aldehyde Dehydrogenase Family (ALDH1A2, ALDH1A3, ALDH2, ALDH3A1) (AID 2061307); also: nearly all actives have a fitted effect of over 50% in size
[10] = target: Retinaldehyde dehydrogenase 3 (Homo sapiens) (UniProt P47895); assay: qHTS for Inhibitors of the Aldehyde Dehydrogenase Family (ALDH1A3) Confirmatory screens (AID 2061311); also: potency is read from the fitted curve at half-maximal effect; nearly all actives have a fitted effect of over 60% in size
[11] = target: Retinal dehydrogenase 2 (Homo sapiens) (UniProt O94788); assay: qHTS for Inhibitors of the Aldehyde Dehydrogenase Family (ALDH1A2) Confirmation screens (AID 2061314); also: % is scaled to controls: 0 for no effect and ±100 for the full control effect; nearly all actives have a fitted effect of over 65% in size
[12] = target: Aldehyde dehydrogenase, mitochondrial (Homo sapiens) (UniProt P05091); assay: qHTS for Inhibitors of the Aldehyde Dehydrogenase Family (ALDH2) Primary screen (AID 2061308);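 also: plate controls were vehicle for no effect and reference inhibitor for full effect; nearly all actives have a fitted effect of over 55% in size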
[13] = target: Retinaldehyde dehydrogenase 3 (Homo sapiens) (UniProt P47895); assay: qHTS for Inhibitors of the Aldehyde Dehydrogenase Family (ALDH1A3) Primary screen (AID 2061315);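 also: plate controls were DMSO vehicle for no effect and reference inhibitor for full effect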
[14] = BET inhibitor-based combinations targeting novel dependencies in MECOM-rearranged (r) AML: HNT-34 cell line (AID 2202234);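 also: plate controls were vehicle wells for no effect and cell-free wells for full effect; nearly all actives have a fitted effect of over 35% in size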
How it was run: as §2

[15] = target: Aldehyde dehydrogenase 1A1 (Homo sapiens) (UniProt P00352); assay: qHTS for Inhibitors of the Aldehyde Dehydrogenase Family (ALDH1A1) Confirmatory screens (AID 2061316); also: potency is read from the fitted curve at half-maximal effect; nearly all actives have a fitted effect of over 65% in size

O=c1[nH]c2ccccc2n1C1CCN(CCCC(c2ccc(F)cc2)c2ccc(F)cc2)CC1
inactive: Potency [1]

CCN1CCN(C(=O)Cc2ccc(Nc3ncc(F)c(Nc4ccc(C(=O)Nc5ccccc5Cl)cc4)n3)cc2)CC1
active: Potency [2] 5.25 µM | Potency [3] 6.61 µM | Potency [4] 7.42 µM

Cn1cc(C2=C(c3cn(C4CCN(Cc5ccccn5)CC4)c4ccccc34)C(=O)NC2=O)c2ccccc21
inactive: viability [2] 103%

CN1CCN(c2ccc([N+](=O)[O-])c3no[n+]([O-])c23)CC1
active: Potency [5] 14.8 µM

Cc1[nH]nc2ccc(-c3cncc(OC[C@@H](N)Cc4c[nH]c5ccccc45)c3)cc12
active: Potency [3] 0.833 µM

NC(=O)c1ccc(OCC(O)CN2CC=C(c3ccc(F)cc3)CC2)cc1 (configuration not stated)
inactive: activation [6] 5.52% | Potency [7] | Potency [8]

OCc1cnc[nH]1
inactive: activation [6] -9.48% | Potency [7] | Potency [8]

CS(=N)(=O)CC[C@H](N)C(=O)O (some centres not stated)
inactive: activation [6] -13.1% | Potency [7] | Potency [8] | Potency [1]

N=C(N)c1ccc(CS(=O)(=O)F)cc1
inactive: activation [6] 3.92% | Potency [7] | Potency [8]

NC1CCc2cc(O)c(O)cc2C1 (configuration not stated)
active: Potency [10] 11.3 µM
inactive: activation [6] -13% | Potency [7] | Potency [8] | Potency [9] | Potency [11]

Oc1ccc2c3c1O[C@H]1c4[nH]c5c(c4C[C@@]4(O)[C@@H](C2)N(CC2CC2)CC[C@]314)C[C@@]1(O)[C@H]2Cc3ccc(O)c4c3[C@@]1(CCN2CC1CC1)[C@H]5O4
inactive: activation [6] 26.8% and -10.8% | Potency [7] | Potency [8] | Potency [1]

Cc1sc2ccccc2c1CC1=NCCN1
inactive: activation [6] -35.5% | Potency [7] | Potency [8] | Potency [1]

CC(C)(C)NCC(O)c1ccccc1Cl (configuration not stated)
inactive: activation [6] 26.8% and -4.18% | Potency [7] | Potency [8] | Potency [1]

NNC(=O)c1ccc(O)cc1
active: Potency [9] 8.96 µM
inactive: activation [6] -20.3% | Potency [7] | Potency [8] | Potency [1]

Cc1[nH]c2ccc(O)cc2c1CCN
inactive: activation [6] -25.5% | Potency [7] | Potency [8] | Potency [1]

CCCN1CC[C@@H]2c3cc(O)ccc3CC[C@@H]21
inactive: activation [6] -3.44% | Potency [7] | Potency [8] | Potency [1]

CC(=O)NCCc1c[nH]c2ccccc12
inactive: activation [6] -24.3% | Potency [7] | Potency [8] | Potency [12] | Potency [1] | Potency [13]

O=C(N[C@H]1CN2CCC1CC2)c1ccc(Cl)cc1
inactive: activation [6] 0.903% and 6.33% and -27.4% | Potency [7] | Potency [8] | Potency [12] | Potency [1] | Potency [13] | viability [2] 112% | Potency [5] | Potency [14] | Potency [3] | Potency [4]

CC(C)=CCOc1c2occc2cc2ccc(=O)oc12
inactive: activation [6] -10.9% and -24.3% | Potency [7] | Potency [8] | Potency [1]

Clc1cnc(Oc2ccc(Oc3ncc(Cl)cc3Cl)cc2)c(Cl)c1
inactive: activation [6] -22.6% | Potency [7] | Potency [8] | Potency [1]

NC(C(=O)O)c1cc(=O)[nH]o1 (configuration not stated)
inactive: activation [6] -10.1% | Potency [7] | Potency [8]

CCCC[N+]1(C)C2CC(OC(=O)[C@H](CO)c3ccccc3)CC1C1OC12 (some centres not stated)
inactive: activation [6] -8.28% | Potency [7] | Potency [8] | Potency [1]

O=C1CC[C@@]2(O)C3Cc4ccc(O)c5c4C2(CCN3CC2CC2)[C@H]1O5 (some centres not stated)
inactive: activation [6] -10.4% | Potency [7] | Potency [8]

CC(C)(C)OC(=O)NC1[C@H]2CNC[C@@H]12 (some centres not stated)
inactive: activation [6] -12.9% | Potency [7] | Potency [8]

CN1CCC[C@@H]1Cc1c[nH]c2ccc(Nc3ncccc3[N+](=O)[O-])cc12
inactive: activation [6] -40.7% and 3.34% | Potency [7] | Potency [8] | Potency [12] | Potency [1] | Potency [13]

Cc1nccc2c1[nH]c1ccccc12
inactive: activation [6] -18.9% | Potency [7] | Potency [8] | Potency [1]

CC(=O)OCC1=C(C(=O)O)N2C(=O)[C@@H](NC(=O)CCC[C@@H](N)C(=O)O)[C@H]2SC1
inactive: activation [6] 20.4% | Potency [7] | Potency [8] | Potency [1]

CCCN(CCC)C1CCc2cccc(O)c2C1 (configuration not stated)
inactive: activation [6] 29.8% | Potency [7] | Potency [8] | Potency [1]

CCS(=O)(=O)Nc1cccc(C(=C2CCCCC2)c2cnc[nH]2)c1
inactive: activation [6] -47% | Potency [7] | Potency [8] | Potency [1]

C[C@H]1C2Cc3ccc(O)cc3[C@@]1(C)CCN2CC1CC1
inactive: activation [6] -23.4% | Potency [7] | Potency [8] | Potency [1]

CC(C)(O)[C@@H]1C2OC(=O)[C@@H]1[C@]1(O)C[C@H]3O[C@]34C(=O)O[C@H]2[C@]14C (tested in a mixture with another compound)
inactive: activation [6] 10.1% | Potency [7] | Potency [8] | Potency [1]

NC(CCCCCP(=O)(O)O)C(=O)O (configuration not stated)
inactive: activation [6] -10.2% | Potency [7] | Potency [8] | Potency [1]

CNCCc1ccc(O)c(O)c1
inactive: activation [6] -26.5% | Potency [7] | Potency [8]

NC(=O)CI
active: Potency [8] 5.01 µM | Potency [9] 28.3 µM | Potency [10] 6.34 µM | Potency [15] 20.1 µM
inactive: activation [6] 22% | Potency [7]
